# Laboratory results published in PubChem BioAssay AID1851 (National Center for Advancing Translational Sciences (NCATS), 2009).
# About 5,100 (32%) of roughly 16,000 compounds were called active. Another 25% or so got no clear call; they are omitted. Calls follow the shape of the dose curve; as a rule, active = well fitted curve in the direction sought with a large enough effect; inconclusive = small, poorly fitted or top-dose-only effect, or effect the other way; inactive = no such curve, though single readings can be large or run the other way. The list shows a part of the results.
# Biological target: Cytochrome P450 3A4 (Homo sapiens) (UniProt P08684)
# Test: Cytochrome panel assay with activity outcomes
# Details: recombinant CYP, pro-luciferin dealkylation, luminescence, p450-cyp3a4; series mostly up to 57.1 µM
# Protocol: The P450 gene superfamily is involved in the metabolism and clearance of xenobiotics. This assay used various human CYP P450 isozymes to measure the dealkylation of various pro-luciferin substrates to luciferin. The luciferin is then measured by luminescence after the addition of a luciferase detection reagent. Pro-luciferin substrate concentration in the assay was equal to its KM for its CYP P450 isozyme. Inhibitors and some substrates limit the production of luciferin, and decrease measured luminescence.
# NCGC Assay Protocol Summary:
# 1, Reagent, 2 uL, Isozyme and Pro-Luciferin
# 2, Library compounds, 23 nl, 40 uM to 0.24 nM dilution series
# 3, Controls, 23 nl, Isozyme specific inhibitor
# 4, Reagent, 2 uL, NADPH regeneration solution
# 5, Incubation time, 60 min, Isozyme specific temperature
# 6, Reagent, 4ul, Detection reagent
# 7, Incubation time, 20 min, Isozyme specific temperature
# 8, Detection, 1 sec, ViewLux luminescent read
# The luciferase-based P450-GloTM Screening Systems were obtained from Promega (Madison, WI) for CYP 1A2 (V9770), CYP 2C9 (V9790), CYP2 C19 (V9880), CYP 2D6 (V9890), and CYP 3A4 Luciferin-PPXE (V9910) and were adapted for 1,536-well microplates and an automated protocol. The control compounds furafylline for 1A2 (F124), sulfaphenazole for CYP 2C9 (S0758), ketoconazole for CYP 2C19 (K1003), quinidine for 2D6 (Q3625), and ketoconazole for 3A4 (K1003) were purchased from Sigma Aldrich (St. Louis, MO). Recombinant P450 enzymes were obtained from baculovirus constructs expressed in insect cells (BD/Gentest).
# Medium-binding white solid Kalypsys plates used. Mixtures kept on ice. 1A2: 10 nM 1A2, 100 uM Luc-ME, 100 mM KPO4; 2C9: 10 nM 2C9, 100 uM Luc-H, 25 mM KPO4; 2C19: 5 nM 2C19, 10 uM Luc-H EGE, 50 mM KPO4; 2D6: 5 nM 2D6, 30 uM Luc-ME EGE, 100 mM KPO4; 3A4: 10 nM, 25 uM Luc-PPXE. All amounts are reflected in their final concentration, working concentration is 2x.
# NADPH regeneration solution: 1.3 mM NADP+, 3.3 mM glucose-6-phosphate, 3.3 mM MgCl2, 0.4 U/mL glucose-6-phosphate dehydrogenase for all isozymes, 200 mM KPO4 for 3A4. Mixture prepared at RT but kept on ice during automated run.
# RT incubation in auxilliary plate hotel for 1A2, 2D6, and 3A4; 37C for 2C9 and 2C19.
# Keywords: P450, CYP1A2, CYP2C19, CYP2C9, CYP2D6, CYP3A4, Luciferase, MLSMR, MLSCN, NIH Roadmap, qHTS, NCGC
# % is scaled to controls: 0 for no effect and ±100 for the full control effect.
# Chain of Cytochrome P450 3A4 (Homo sapiens) (P08684 whole entry, looked up): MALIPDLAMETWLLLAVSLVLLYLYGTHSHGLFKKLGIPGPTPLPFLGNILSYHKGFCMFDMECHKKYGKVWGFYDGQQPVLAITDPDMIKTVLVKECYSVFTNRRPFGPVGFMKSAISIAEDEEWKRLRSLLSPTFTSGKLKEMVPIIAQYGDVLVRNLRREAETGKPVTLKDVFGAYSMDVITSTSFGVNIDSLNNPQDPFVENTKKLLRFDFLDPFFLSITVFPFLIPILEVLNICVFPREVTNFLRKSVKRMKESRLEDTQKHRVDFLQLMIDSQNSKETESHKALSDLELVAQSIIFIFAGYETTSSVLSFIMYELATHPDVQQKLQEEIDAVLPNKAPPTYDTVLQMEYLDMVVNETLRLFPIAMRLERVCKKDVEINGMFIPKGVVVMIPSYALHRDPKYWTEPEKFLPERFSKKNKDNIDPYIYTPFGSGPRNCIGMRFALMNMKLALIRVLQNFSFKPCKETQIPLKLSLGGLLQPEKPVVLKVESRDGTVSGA
Structure (SMILES),"activity, negative = inhibition",AC50
COC(=O)C1=C(C)OC(N)=C(C#N)C1C1CCCCC1 (configuration not stated),–,7.08 µM (active)
Cc1[nH]c2ccccc2c1C(c1ccccn1)N1CCC(C)CC1 (configuration not stated),–,2.24 µM (active)
O=C(NCc1cccnc1)/C(=C/c1ccc(-c2cccc(Cl)c2)o1)S(=O)(=O)c1ccccc1,–,0.501 µM (active)
CN(C)c1ncc2nc(-c3ccccc3)c(=O)n(Cc3ccc(F)cc3)c2n1,–,inactive
Cc1cccc(OCCSCc2nc3ccccc3[nH]2)c1,–,7.08 µM (active)
O=C1CCCC2=C1C(c1ccc(OS(=O)(=O)c3ccc(Cl)cc3)cc1)C1=C(CCCC1=O)O2,–,2.24 µM (active)
CS(=O)(=O)N(Cc1cc2ccccc2[nH]c1=O)C1CCCCC1,–,2.24 µM (active)
O=C(CCCc1ccccn1)c1ccccc1,-27.1% [at 11.4 µM] (inactive),–
Cc1cc(=Nc2ccc3c(c2)c(N)cc(C)[n+]3C)nc(N)n1C,3.03% [at 11.4 µM] (inactive),–
CCN=C(N)CSS(=O)(=O)O,-8.49% [at 11.4 µM] (inactive),–
COc1ccccc1CNc1ccnc(-c2ccc(C(=O)N(C)C)cc2)n1,–,25.1 µM (active)
CSc1nsc(SC)c1NC(=O)Nc1ccccn1,–,inactive
CCn1c(CCNC(=O)c2ccccc2Cl)n[nH]c1=S,–,inactive
NCc1ccccc1CC(=O)N[C@@H]1C(=O)N2C(C(=O)O)=C(CSc3nnnn3CC(=O)O)CS[C@@H]12,–,inactive
Cc1ccccc1OC1C(=O)N(Cc2ccc3c(c2)OCO3)C1c1sccc1C (configuration not stated),–,0.794 µM (active)
Cc1nn(Cc2ccc(Cl)cc2Cl)c(C)c1NC(=O)c1sc2ccccc2c1Cl,–,7.08 µM (active)
Cc1ccc(C)c(NC(=O)c2ncn[nH]2)c1,–,14.1 µM (active)
CCOC(=O)c1ccc(NC(=O)C2(c3ccc(OC)cc3)CCOCC2)cc1,-2.41% [at 2.29 µM] (inactive),–
Cc1cc(C)c(NC(=O)NC(=O)c2ccc(F)cc2)c(C)n1,–,inactive
O=C(O)C1=CCNCC1,–,inactive
Cn1c(=O)c2[nH]c(CCC(=O)O)nc2n(C)c1=O,-3% [at 11.4 µM] (inactive),–
CN1CCN(c2ncncc2-c2ccoc2)CC1,–,7.94 µM (active)
CC(=O)N1CCC2(CCN(Cc3nccs3)CC2)CC1,–,inactive

Structure (SMILES),"activity, negative = inhibition",AC50
O=[N+]([O-])C(/C=C(\Cl)[N+](=O)[O-])=C1N(Cc2ccc(Cl)nc2)CCN1Cc1ccc(Cl)nc1,–,14.1 µM (active)
CC(C)[C@]1(Cl)CC[C@@H]2[C@]3(C)CCC[C@@](C)(C(=O)O)[C@H]3C[C@H](Cl)[C@@]2(Cl)[C@H]1Cl,-26.1% [at 11.4 µM] (inactive),–
COc1ccc(C2/C(=C(/O)c3ccccc3)C(=O)C(=O)N2CC(C)O)c(OC)c1 (configuration not stated),–,inactive
O=C(c1cccc(F)c1)N1CCC[C@@]2(CCN(Cc3ccncc3)C2)C1,–,3.16 µM (active)
Cc1cnc(CNc2nc(-c3ccc4c(c3)OCO4)nc3ccccc23)cn1,–,0.794 µM (active)
O=C(O)[C@H]1CN(CCCP(=O)(O)O)CCN1,–,inactive
CC(C)CNC(=O)O,-6.31% [at 11.4 µM] (inactive),–
Cc1ccc(C)c(CN2C(=O)C3CCCN3c3ccc(C#N)cc32)c1 (configuration not stated),–,5.01 µM (active)
COc1ccc(-c2ccc(N)[n+](CCCC(=O)O)n2)cc1,–,inactive
O=C(c1ccccc1)[C@H](Nc1ccc2ccccc2c1)c1ccccc1,–,3.16 µM (active)
COc1ccc(C(=O)Nc2cc(Cl)ccc2OC(=O)c2ccc(OC)cc2)cc1,–,22.4 µM (active)
CCOC(=O)c1c(NC(=O)/C=C/c2ccc3c(c2)OCO3)sc(C)c1C,–,inactive
COc1ccc(CCN=CC2=C(O)CC(C)(C)CC2=O)cc1,–,14.1 µM (active)
COc1ccccc1-c1nccc(NCc2cccnc2)n1,–,2.51 µM (active)
N#CC1=C(SCC(N)=O)NC2=C(C(=O)c3ccccc32)C1c1ccc(Cl)cc1 (configuration not stated),–,10 µM (active)
CCNC(=S)NNC(=O)c1cc(C)on1,–,inactive
O=C1C(C2=NC(C(=O)O)C3C(=O)N(c4ccc(Cl)cc4)C(=O)C23)=C(O)c2ccccc21 (configuration not stated),–,inactive
Cc1cc(C)n2nc(SCc3cc(=O)oc4ccc5ccccc5c34)nc2n1,–,2.24 µM (active)
CCCCCCCCCCCCC(=O)N1CCCC[C@H]1CNC(=O)[C@@H](N)CCCCN,–,inactive
C[N+]1(C)CCO[C@](O)(c2ccccc2)C1,-8.04% [at 11.4 µM] (inactive),–
CCOC(=O)CSc1cc(C(F)(F)F)nc(-c2ccccn2)n1,–,inactive
CN(C)CC/C=C1\c2ccccc2COc2ccccc21,–,inactive
COc1cccc(-c2cncnc2NCc2ccccc2OC)c1,–,0.501 µM (active)

Structure (SMILES),"activity, negative = inhibition",AC50
COc1ccccc1NC(=S)NNC(=O)c1c(Cl)c(C)nn1C,–,15.8 µM (active)
O=c1[nH]c2ccccc2c2ccccc12,–,inactive
CCNc1ncc2nc(-c3ccc(Cl)cc3)c(=O)n(C)c2n1,–,inactive
O=C(N/C(=C\c1cccs1)C(=O)N1CCCCCC1)c1ccccc1,–,7.94 µM (active)
CCOC(=O)c1c(C)c(C(=O)N2CCCCCC2)c(C)n1C,–,7.94 µM (active)
CO/N=C(\C(=O)N[C@@H]1C(=O)N2C(C(=O)O)=C(COC(C)=O)CS[C@@H]12)c1csc(N)n1,–,inactive
Cc1ccc(N(C(C)C(=O)Nc2cc(Cl)ccc2Oc2ccccc2)S(C)(=O)=O)cc1 (configuration not stated),–,4.47 µM (active)
Cc1cccc2c1Oc1ccccc1[C@@H]2NC(=O)c1ccc([N+](=O)[O-])cc1,-14% [at 11.4 µM] (inactive),–
O=C(CN1CCN(S(=O)(=O)c2ccc(Cl)cc2)CC1)Nc1ccc2c(c1)OCO2,–,1 µM (active)
O=C(Nc1ccc2ncccc2c1)Nc1ccc2ncccc2c1,-24.8% [at 11.4 µM] (inactive),–
c1ccc2nc(C3=NCCN3)cnc2c1,–,inactive
O=C(O)c1ccc(C(=O)O)c(C(=O)O)c1.[NH-][C@@H]1CCCC[C@@H]1[NH-].[Pt],18.9% [at 11.4 µM] (inactive),–
N=C1/C(=C\c2ccc(SCc3ccco3)o2)C(=O)N=C2SC=NN12,–,3.98 µM (active)
COc1cccc(-c2cc(NCc3ccccc3OC)ncn2)c1,–,15.8 µM (active)
COC(=O)N1CCC[C@@]2(CCN(c3ncccn3)C2)C1,–,inactive
Cc1nnsc1SC(C)C(=O)O (configuration not stated),–,inactive
O=C(c1ccncc1)N1CCC[C@@]2(CCN(c3ccccn3)C2)C1,–,7.94 µM (active)
CC1CCCC(C)N1CC(O)COCC1COc2ccccc2O1 (configuration not stated),–,inactive
N#Cc1c(-c2cccs2)nc(SCC(=O)c2cccs2)[nH]c1=O,-3.29% [at 2.29 µM] (inactive),–
O=C1[C@H]2[C@H]3[C@H](O)[C@H](O)C/C(=N/OCc4ccccc4)[C@@H]3CC[C@@H]2C(=O)N1C[C@@H]1CCCO1,-20.3% [at 11.4 µM] (inactive),–
c1ccc(-c2nc(CSc3n[nH]c(-c4cccs4)n3)cs2)cc1,–,6.31 µM (active)
